Where “and” joins values, the source holds several entries; their conditions need not be identical. Equal entries are not always repeated. This is part of a sample that, as a whole, favours compounds with a hit. Of some 83,000 tested, about 20% had one in any assay.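 A percent growth of 40 corresponds to 60% growth inhibition; 0 means no net growth; -100 means all cells died. Active threshold: below 10.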 Calls of active or inactive are those of the source.

Holding throughout (experiment): NCI-60 one-dose screen, 48 h (100 = growth as untreated, 0 = no growth, -100 = all killed)
Experiment [1] has as its system MCF7 breast. The following applies: 10 µM unless noted.
The subject of experiment [2] is RPMI-8226 leukemia. As to conditions: 10 µM.
For experiment [3], the system named is OVCAR-8 ovarian. The following applies: 10 µM unless noted.
Experiment [4] deals with OVCAR-5 ovarian. The following applies: 10 µM unless noted.
Experiment [5] relates to OVCAR-4 ovarian. The following applies: 10 µM unless noted.
The subject of experiment [6] is SK-OV-3 ovarian. As to conditions: 10 µM.
Experiment [7] relates to IGROV1 ovarian. As to conditions: 10 µM unless noted.
Experiment [8] deals with OVCAR-3 ovarian. As to conditions: 10 µM unless noted.
For experiment [9], the system named is NCI/ADR-RES ovarian. The following applies: 10 µM unless noted.
Experiment [10] has as its system BT-549 breast. As to conditions: 10 µM unless noted.
The subject of experiment [11] is MDA-MB-435 melanoma. As to conditions: 10 µM unless noted.
Experiment [12] relates to SW-620 colon. As to conditions: 10 µM unless noted.
Experiment [13] concerns HCT-116 colon. As to conditions: 10 µM unless noted.
Experiment [14] has as its system HCC-2998 colon. The following applies: 10 µM unless noted.
The subject of experiment [15] is KM12 colon. As to conditions: 10 µM unless noted.
The test system of experiment [16] is HS 578T breast. As to conditions: 10 µM unless noted.
Experiment [17] has as its system T-47D breast. The following applies: 10 µM.

Turning to `CC(O)c1cc2c(s1)C(=O)c1c(C(C)O)csc1C2=O` (centres undefined), the growth in experiment [1] is -78.4% [100 µM] (active) and -81.9% [100 µM] (active).
Regarding `Clc1ccc(C2=Nc3cccc4cccc(c34)N2)cc1Cl`, the growth in [2] is 56.8% (inactive); in [3] it was 97.7% (inactive); in experiment [4], 126% (inactive); in experiment [5] it was 32.6% (inactive); in experiment [6], 98.1% (inactive); in experiment [7], 71.8% (inactive). Further, the growth in experiment [8] was 86% (inactive); in experiment [9] it was 95.8% (inactive); in [10], 74.2% (inactive); in experiment [11], 114% (inactive); in [12] it was 99% (inactive); in [1], 50.2% (inactive). Also, the growth was 93% (inactive) in experiment [13], 104% (inactive) in [14] and 99.9% (inactive) in [15].
In the case of `O=c1ccc2ccccc2o1`, the growth in [3] was 105% (inactive); in [4], 104% (inactive); in experiment [6], 111% (inactive); in experiment [7] it was 111% (inactive); in experiment [8] it was 111% (inactive); in [16], 105% (inactive). Further, the growth in experiment [9] was 105% (inactive); in experiment [17] it was 116% (inactive); in experiment [10], 87.1% (inactive); in experiment [11] it was 102% (inactive); in experiment [12], 105% (inactive); in [1], 98.3% (inactive). For the same compound, the growth is 104% (inactive) in experiment [13], 106% (inactive) in experiment [14] and 99.1% (inactive) in experiment [15].
`Cc1cc(-c2nc3ccccc3s2)ccc1N`: the growth in [1] was 27.4% [100 µM] (inactive) and 5.42% [100 µM] (active).
Consider `COc1ccc(/C=C2\SC(=O)N(CN3CCN(c4cc5c(cc4F)c(=O)c(C(=O)O)cn5C4CC4)CC3)C2=O)cc1`, for which the growth in [2] was 99.9% (inactive); in experiment [3] it was 98.5% (inactive); in experiment [4], 108% (inactive); in experiment [5] it was 104% (inactive); in [7] it was 113% (inactive); in experiment [8], 110% (inactive). Also, the growth is 108% (inactive) in experiment [16]; 86.4% (inactive) in experiment [10]; 98% (inactive) in experiment [11]; 99.8% (inactive) in experiment [12]; 95.2% (inactive) in [1]; 85.7% (inactive) in experiment [13]. The values for the growth in experiment [14] and in experiment [15] were 104% (inactive) and 103% (inactive), respectively.
With `C1CCC([PH+](C2CCCCC2)C2CCCCC2[PH+](C2CCCCC2)C2CCCCC2)CC1.O=C(C1[CH-]CCCC1)C1CCCC[N-]1.[Au]` (centres undefined), the growth in experiment [5] is 18.2% (inactive); in experiment [16] it was 13.8% (inactive); in [9], 17.2% (inactive); in experiment [17], 10.3% (inactive).
Regarding `COc1ccc(/C=C(\C#N)c2ccc(OC)cc2)cc1`, the growth in [2] is 55.8% (inactive); in experiment [3], 81.9% (inactive); in [5], 81.8% (inactive); in experiment [6], 74.9% (inactive); in experiment [8], 62.6% (inactive); in [16], 86.3% (inactive). For the same compound, the growth in [9] is 4% (active); in experiment [17], 47.4% (inactive); in experiment [10], 95% (inactive); in experiment [11], 2.31% (active); in experiment [12], 38.6% (inactive); in [1], 36.8% (inactive). Also, the growth in experiment [13] was 55.4% (inactive); in experiment [15], 28.4% (inactive).
For the compound `Clc1ccccc1Nc1ccc2nnc(-c3ccncc3)n2n1`, the growth in [2] was 96.2% (inactive); in [3], 101% (inactive); in [4], 106% (inactive); in [6] it was 121% (inactive); in [8], 110% (inactive); in experiment [16], 99.6% (inactive). Besides, the growth in experiment [9] is 105% (inactive); in [17], 100% (inactive); in experiment [10], 101% (inactive); in experiment [11] it was 98% (inactive); in [12] it was 114% (inactive); in experiment [13] it was 101% (inactive). The growth in experiment [14] was 118% (inactive); in experiment [15] it was 101% (inactive).
`O=c1c2ncn(C3CCCCO3)c2n(-c2ccccc2)c(=S)n1-c1ccccc1` (centres undefined): the growth in experiment [1] is 43.5% [100 µM] (inactive) and 61.3% [100 µM] (inactive).
Regarding `NC(=O)c1c(Br)c(Br)c(Br)c(Br)c1C(=O)O` (tested in a mixture with another compound), in [5], the growth is 94.3% (inactive).
In the case of `C=C[C@H]1C[C@@H]2C[C@@H]3[C@H]4C/C=C\C(=O)NCCCC5NC(=O)C(=C(O)/C=C/[C@@H]4CC(=O)[C@H]3[C@@H]2[C@H]1C)C5=O` (some centres undefined), the growth is -54.5% (active) in [2]; -84.7% (active) in [3]; -92.7% (active) in experiment [4]; -78.1% (active) in [5]; -100% (active) in experiment [6]; -62.8% (active) in experiment [7]. Further, the growth in experiment [8] is -95.3% (active); in experiment [9] it was -73.4% (active); in [17], -53.5% (active); in experiment [11], -19.2% (active); in experiment [12], -58.2% (active); in experiment [1] it was -63.8% (active). The growth in experiment [14] was -30% (active); in [15] it was -17.4% (active).
Regarding `O=C(N/N=C/c1ccc(OC(F)F)c(OC2CCCC2)c1)c1cnn2c1NC(c1ccccc1)C2` (centres undefined), the growth in experiment [2] is 73.9% (inactive); in experiment [3] it was 90.4% (inactive); in [4], 93.7% (inactive); in experiment [5] it was 61.3% (inactive); in experiment [7] it was 83.4% (inactive); in [8], 78.9% (inactive). The growth is 69.2% (inactive) in [16]; 72.8% (inactive) in experiment [9]; 73.4% (inactive) in experiment [10]; 18% (inactive) in experiment [11]; 78.4% (inactive) in [12]; 69.2% (inactive) in experiment [1]. Also, the growth in experiment [14] was 111% (inactive); in experiment [15] it was 54.8% (inactive).
In the case of `CC(=O)c1cc2c(s1)C(=O)c1scc(C(C)=O)c1C2=O`, the growth in [1] was -68.6% [100 µM] (active) and -79.8% [100 µM] (active).
As for `CCC(C)[C@H]1O[C@]2(CC[C@@H]1C)C[C@@H]1C[C@@H](C/C=C(\C)[C@@H](OC3C[C@H](OC)C(O[C@H]4C[C@H](OC)[C@@H](O)[C@H](C)O4)[C@H](C)O3)[C@@H](C)/C=C/C=C3\CO[C@@H]4[C@H](O)C(C)=C[C@@H](C(=O)O1)[C@]34O)O2` (some centres undefined), the growth in experiment [3] was 42.4% (inactive); in [4], 24.4% (inactive); in [6], 50.8% (inactive); in experiment [7], 27.3% (inactive); in [8] it was -26.5% (active); in experiment [16], 26% (inactive). In addition, the growth is 7.07% (active) in [9]; 18.1% (inactive) in experiment [17]; -26.3% (active) in experiment [10]; 3.2% (active) in experiment [11]; 18.5% (inactive) in [12]; 6.74% (active) in experiment [1]. Moreover, the growth was -89.2% (active) in experiment [13], -82.3% (active) in experiment [14] and -11.8% (active) in [15].
`COc1ccc(/C=N/OCC(O)CNCc2ccccc2)cc1OC1CCCC1` (centres undefined): the growth in experiment [2] was 98.3% (inactive); in [3], 104% (inactive); in experiment [4], 101% (inactive); in experiment [5], 91.2% (inactive); in experiment [7], 95.7% (inactive); in experiment [8], 104% (inactive). Further, the growth is 111% (inactive) in experiment [16]; 90.9% (inactive) in experiment [10]; 99.4% (inactive) in experiment [11]; 103% (inactive) in experiment [12]; 93.9% (inactive) in [1]; 95.2% (inactive) in [13]. Moreover, the growth was 110% (inactive) in experiment [14] and 104% (inactive) in experiment [15].
Regarding `COc1cc(CC2c3cc(OC)c(OC)cc3CCN2C)c(Oc2cc3c(cc2OC)-c2c(O)c(OC)cc4c2C(C3)N(C)CC4)cc1OC` (centres undefined), the growth in experiment [1] was 20.4% [100 µM] (inactive) and -77.4% [100 µM] (active).
With `COc1cccc(OC(=O)c2ccccc2)c1OC(=O)c1ccccc1`, the growth in experiment [2] was 68.6% (inactive); in experiment [3], 91.6% (inactive); in experiment [4], 99.4% (inactive); in [5], 100% (inactive); in experiment [6], 90.4% (inactive); in [8], 68.5% (inactive). In addition, the growth in experiment [16] was 86.9% (inactive); in experiment [9], 9.73% (active); in experiment [17], 80.2% (inactive); in experiment [10] it was 83.4% (inactive); in experiment [11] it was -16.4% (active); in experiment [12], 40.1% (inactive). The growth in [1] was 47.4% (inactive); in experiment [13], 51.3% (inactive); in experiment [15], 45.2% (inactive).
On to `N#CC12COC3(CCCCC3C1(C#N)C#N)OC2=N` (centres undefined), for which, in experiment [1], the growth was -25.8% [100 µM] (active).
`CCOc1ccc(/C=N\N2CCCCCC2)cc1OCC`: the growth in [2] is 83.4% (inactive); in experiment [3], 101% (inactive); in experiment [4] it was 95% (inactive); in experiment [6] it was 91.6% (inactive); in [8], 104% (inactive); in experiment [16], 120% (inactive). Besides, the growth in [17] was 99.1% (inactive); in [11], 53.2% (inactive); in experiment [12], 114% (inactive); in experiment [1], 96% (inactive); in [13], 99.5% (inactive); in experiment [15] it was 103% (inactive).
Take `CCCCCCCCCCCCCCn1c2ccccc2c2c3c(c4c5cc(OC)ccc5oc4c21)C(=O)NC3=O`: the growth in experiment [2] is 112% (inactive); in experiment [3] it was 103% (inactive); in [4], 100% (inactive); in [7], 106% (inactive); in [8], 110% (inactive); in experiment [16], 95.6% (inactive). Moreover, the growth in experiment [9] is 107% (inactive); in experiment [17] it was 104% (inactive); in experiment [10], 101% (inactive); in experiment [11], 103% (inactive); in experiment [12] it was 104% (inactive); in experiment [1] it was 102% (inactive). For the same compound, the growth is 105% (inactive) in [13], 107% (inactive) in [14] and 102% (inactive) in experiment [15].
`COC(=O)c1c2c(c(C)[n+]([O-])c1C)C(=O)C=C(NCc1ccc(F)cc1)C2=O`: the growth in experiment [2] was -20.9% (active); in experiment [3] it was 2.54% (active); in experiment [4] it was -68.8% (active); in experiment [7], -59.4% (active); in experiment [8], -35.9% (active); in [9], -16.7% (active). Moreover, the growth in experiment [10] is -91.3% (active); in [11], -93.1% (active); in experiment [12] it was -9.71% (active); in experiment [1], -60.6% (active); in [14], -40.2% (active); in [15], 1.23% (active).
